BaF3 parental: parental Ba/F3 viability inhibition as JAK2V617F counter-screen. CellTiter-Glo ATP luminescence. 220,000 tested, 1.1% active. AID 1486. inhibition, % at 5.6 µM;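 active = inhibition above a per-campaign cutoff, the mean inhibition of all tested compounds plus 3 SD, cut at about 27% in these data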
aSyn UTR inh: 5' untranslated region of α-synuclein, MLPCN primary screen | alpha-synuclein 5'UTR reporter, inhibitor activity | inhibition, % (tested at 7.5 µM) | 300,000 tested, 0.82% active | AID 1813; in the data active = inhibition above about 60%; inconclusive = no clear call, values can overlap the other calls;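 note: H4 neuroglioblastoma cells stably carrying SNCA 5'UTR luciferase fusion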
IEC-6 tox: counter-screen for KLF5 inhibitors: cytotoxicity in IEC-6 cells; IEC-6 cytotoxicity, luminescence viability; 290,000 tested, 0.78% active; inhibition, % at 5 µM; in the data active = inhibition above about 22%
APP transl inh: APP translation inhibition; AID 1285; inhibition, % at 2 µM; 190,000 tested, 0.82% active; SH-SY5Y APP 5'UTR-luciferase reporter, luminescence;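 active = inhibition above a set limit, derived from the sample mean plus 3 SD, cut at about 45% in these data; inconclusive = one replicate passes the limit while the other fails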
Ba/F3 V617F tox: loss of viability in JAK2V617F-driven Ba/F3 cells | Ba/F3 EpoR-JAK2V617F viability, ATP luminescence | inhibition, % at 5.6 µM | 220,000 tested, 1.1% active | AID 1446;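 active = inhibition above the campaign mean plus 3 SD over all tested compounds, cut at about 24% in these data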;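 note: cytokine-independent growth of Ba/F3 cells driven by EpoR plus mutant JAK2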
KLF5 inh: inhibitors of KLF5 expression; DLD-1 KLF5 promoter-luciferase reporter, luminescence; inhibition, % at 5 µM; 290,000 tested, 0.23% active; AID 1700;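 active = inhibition above a per-plate limit of that plate's mean compound inhibition plus 3 SD, cut at about 60% in these data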;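 note: higher means less KLF5 promoter-driven luciferase light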
Of the large screens only hits and unclear results are named; the others gave an inactive call. Shown are actives, neighbours in structure and some others; about 2.2% of the full set was active somewhere.

O=C(Nc1ccc(N2CCOCC2)c(Cl)c1)c1ccc([N+](=O)[O-])o1	APP transl inh 95
N=c1ccn(Cc2ccc(Cl)cc2)cc1	BaF3 parental 67.6, Ba/F3 V617F tox 91.8
CCCNc1c(NC(=O)COc2ccc(Cl)cc2)c(=O)oc2ccccc12	none (no result: BaF3 parental, APP transl inh, Ba/F3 V617F tox)
CN(C)/C=C(\c1cnc(Cl)s1)S(=O)(=O)c1ccccc1	none
c1ccc(-c2noc(-c3ccc4c(c3)OCO4)n2)nc1	BaF3 parental 28.5, aSyn UTR inh 90.6, Ba/F3 V617F tox 25.8
CCC(C)(C)NC(=O)C(c1ccc(F)cc1)N(CCOC)C(=O)CCC(=O)Nc1nccs1 (stereo not drawn)	none (no result: BaF3 parental, APP transl inh, Ba/F3 V617F tox)
CCCCc1ccc(-c2ccc(C)cc2O)nc1	aSyn UTR inh 84
COc1ccc(Nc2nc(-c3c(C)nc4ncccn34)cs2)cc1	BaF3 parental 83, IEC-6 tox 86, APP transl inh 94, Ba/F3 V617F tox 83, KLF5 inh 84 (no result: aSyn UTR inh)
CCCCc1nc2cc(C(=O)N3CCCCC3C(=O)OC)ccc2o1 (stereo not drawn)	none (no result: BaF3 parental, APP transl inh, Ba/F3 V617F tox)
CC(C)Cn1cnc2c(=O)oc3ccccc3c21	none
O=C(Nc1ccc(N2CCCCCC2)cc1)c1ccccc1Cl	none
CCCCC(=O)NC(c1ccco1)c1cc(Cl)c2cccnc2c1O (stereo not drawn)	APP transl inh 46
Cc1ccn2c(NC3CCCC3)c(-c3ccccn3)nc2c1	none
Cc1nc2ncccn2c1-c1csc(Nc2ccc(N(C)C)cc2)n1	BaF3 parental 81, aSyn UTR inh 70, IEC-6 tox 22, APP transl inh 94, Ba/F3 V617F tox 79
COC(=O)Cc1c(C)c2ccc(OCc3nn[nH]n3)c(C)c2oc1=O	none
O=C(O)c1ccccc1SCCS(=O)(=O)c1ccc(Cl)cc1Cl	none (no result: BaF3 parental, APP transl inh, Ba/F3 V617F tox)
CCN(c1ccccc1)S(=O)(=O)c1ccc(Cl)c(NC(=O)COC(=O)c2ccc[n+]([O-])c2)c1	none
N#Cc1cc2cc3c(cc2nc1SCC(=O)N1CCOCC1)OCCO3	aSyn UTR inh 110 (no result: BaF3 parental, APP transl inh, Ba/F3 V617F tox)
CCCN(CCC)CCNC(=O)c1cc2c(-c3ccccc3F)nn(C)c2s1	none (no result: BaF3 parental, APP transl inh, Ba/F3 V617F tox)
CCC(CC)C1C(C#N)=C(N)Oc2n[nH]c(C)c21 (stereo not drawn)	BaF3 parental 92.2
COc1ccccc1N=C(C)C1=C(O)CC(c2ccccc2)CC1=O (stereo not drawn)	aSyn UTR inh 122, APP transl inh 92
Cc1n(C)c2cc(Cl)ccc2[n+]1Cc1ccccc1	BaF3 parental 94, Ba/F3 V617F tox 56
COc1cccc(/C=C/C(=O)OCC(=O)Nc2cccc(S(=O)(=O)N(C)C)c2)c1	none
COc1cc2c(cc1OC)CN(C(C)C(=O)N1CCc3ccccc31)CC2 (stereo not drawn)	none
COc1ccc(CCC(=O)OCC(=O)Nc2ccccc2)cc1	none (no result: BaF3 parental, APP transl inh, Ba/F3 V617F tox)
Cc1cccc(NC(=O)c2onc3c2CCCC3)n1	aSyn UTR inh 86
CN(Cc1ccco1)C(=O)Cn1cc(S(=O)(=O)N2CCCC2)c(S(=O)(=O)N2CCCC2)c1	none (no result: BaF3 parental, APP transl inh, Ba/F3 V617F tox)
O=C(c1cc(-c2ccccc2)nc2ccccc12)N1CCc2ccccc2C1	none
COC(=O)c1cccc(NC(=O)c2onc3c2CCCC3)c1	aSyn UTR inh 79
CC(C)C(=O)N1CCN(c2ccc(NC(=O)c3ccc([N+](=O)[O-])o3)cc2Cl)CC1	APP transl inh 96 (no result: aSyn UTR inh)
COc1ccc(C(C(=O)NCCC(C)C)N(CCCO)C(=O)c2snc(C(N)=O)c2N)cc1OC (stereo not drawn)	none (no result: BaF3 parental, APP transl inh, Ba/F3 V617F tox)
Nn1cnnc1N/N=C/c1cc(Br)cc(Br)c1O	IEC-6 tox 30.6
O=C(CNC(=O)c1ccccc1Br)N/N=C/c1ccco1	none (no result: BaF3 parental, APP transl inh, Ba/F3 V617F tox)
Cc1cc(C)c(C)c(S(=O)(=O)N(C)C2CCN(C)CC2)c1C	none (no result: BaF3 parental, APP transl inh, Ba/F3 V617F tox)
O=C(CCN1C(=O)c2ccccc2S1(=O)=O)Nc1ccccc1	BaF3 parental 62, Ba/F3 V617F tox 48
Cc1ccc(CNC(=O)C2CCC(=O)N(CCc3cccc(F)c3)C2)cc1 (stereo not drawn)	none (no result: BaF3 parental, APP transl inh, Ba/F3 V617F tox)
C/C(=N\N1CCN(C2c3ccccc3-c3ccccc32)CC1)c1cccnc1	none
Cc1cc(SCC(=O)N/N=C/c2ccc(C(=O)O)cc2)nc2ccccc12	none (no result: BaF3 parental, APP transl inh, Ba/F3 V617F tox)
Cc1c(NC(=O)C(C)Sc2ccccc2)c(=O)n(-c2ccccc2)n1C (stereo not drawn)	APP transl inh 58
CCOC(=O)c1ccc(N2CN(CC)CNC2=S)cc1	aSyn UTR inh 64
Cc1ccccc1CS(=O)(=O)CCC(=O)NCc1ccc(F)cc1Cl	none (no result: BaF3 parental, APP transl inh, Ba/F3 V617F tox)
COc1ccc(CNC(=O)c2ccc3c(=O)n(-c4ccccc4)c(=O)[nH]c3c2)cc1	none (no result: BaF3 parental, APP transl inh, Ba/F3 V617F tox)
CCn1c(N)nc2c1c(=O)n(C)c(=O)n2C	none
COCc1ccc(C(=O)NC2CC(C)(C)Cc3c2cnn3-c2ccc(OC)cc2)o1 (stereo not drawn)	none (no result: BaF3 parental, APP transl inh, Ba/F3 V617F tox)
O=C(N1CCCC1)C12CC3CC(CC(Cl)(C3)C1)C2	none (no result: BaF3 parental, APP transl inh, Ba/F3 V617F tox)
CN1C2C=C3C(C#N)=C(N)C(C#N)(C#N)[C@H](c4c(F)cccc4F)[C@H]3C1CC2 (stereo partly drawn)	APP transl inh 47
CCN(CC)CCn1cnc2c([nH]c3cccc(OC)c32)c1=O	BaF3 parental 68.9
Cc1cc(C)c2ccc(N)nc2c1O	aSyn UTR inh 65, APP transl inh 66
O=C(/C=C/Nc1ccccc1Br)c1ccccn1	aSyn UTR inh 114.3
Cn1cccc1/C=N/NC(=O)c1cc(-c2cccs2)nc2ccccc12	APP transl inh 47
CC(C)C/C(O)=C/c1nc2cc(Cl)ccc2oc1=O	none
CC(=O)N(c1ccc(Cl)cc1)c1cn(C(C)=O)c2ccccc12	none
O=C(Nc1nccs1)c1ccc(NC(=O)C2CC=CCC2C(=O)O)cc1 (stereo not drawn)	none
CC(=O)NC(c1ccco1)c1ccc2cccnc2c1O (stereo not drawn)	aSyn UTR inh 77, APP transl inh 55
COc1cccc2c1C(=O)c1c(O)c3c(c(O)c1C2=O)C[C@](O)(C(C)=O)C[C@H]3O[C@@H]1C[C@@H](N)[C@@H](O)[C@@H](C)O1	aSyn UTR inh 111 (no result: BaF3 parental, IEC-6 tox, APP transl inh, Ba/F3 V617F tox, KLF5 inh)
Cc1cc(C)c2nc(NNC(=O)c3ccc(S(=O)(=O)N4CC(C)CC(C)C4)cc3)sc2c1 (stereo not drawn)	aSyn UTR inh 72
Cc1ccc(-c2ccnc3c(Cl)c(C)nn23)cc1	aSyn UTR inh 69 (no result: BaF3 parental, APP transl inh, Ba/F3 V617F tox)
NNC(=O)Cn1c2ccccc2c2ccccc21	none (no result: APP transl inh)
Nc1c(C(=O)NC2CC2)sc2nc3c(c(-c4ccco4)c12)CC/C3=C/c1ccco1	APP transl inh 51 (no result: aSyn UTR inh)
COc1ccccc1C(CCNCc1ccc(N(C)C)cc1)c1ccc(OC(C)C)cc1 (stereo not drawn)	aSyn UTR inh 135 (no result: BaF3 parental, APP transl inh, Ba/F3 V617F tox)
CCOc1ccc2nc(N/C(N)=N/C(=S)Nc3ccc(C)c(C)c3)nc(C)c2c1	none
C=C1C(=O)C=C2CN(C(=O)c3ccccc3)[C@@](Cc3ccc(F)cc3)(C(=O)OC)[C@@H]12	BaF3 parental 92, aSyn UTR inh inconclusive, IEC-6 tox 27, APP transl inh 96, Ba/F3 V617F tox 97
O=[N+]([O-])c1ccc(Sc2nc3ccccc3o2)c([N+](=O)[O-])c1	APP transl inh 63
NCCOc1ccc(C23CC4CC(CC(C4)C2)C3)cc1	aSyn UTR inh 81.0
COc1ccc(C(=O)Nc2ccc3ccccc3c2)cc1OC	none (no result: BaF3 parental, APP transl inh, Ba/F3 V617F tox)
CCOC(=O)C(=O)NN=C(c1ccccc1)c1ccccc1	none (no result: APP transl inh)

From PubChem
